From PubChem BioAssay (NCATS)
Results filed as inconclusive are left out. Active and inactive are the calls of the source. Unless noted, calls follow the shape of the dose curve; as a rule, active = well fitted curve in the direction sought with a large enough effect; inconclusive = small, poorly fitted or top-dose-only effect, or another doubt; inactive = no such curve, though single readings can be large; an effect the other way counts as inactive or inconclusive.

What was measured:
[1] = biological target: Lysosomal acid glucosylceramidase (Homo sapiens) (UniProt P04062); assay: Glucocerebrosidase-p2 (AID 348; in the data active = potency below about 10 µM; also: potency is read from the fitted curve at half-maximal effect); conditions: purified GBA, blue fluorogenic substrate, 40 min
In short: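 Compounds titrated from 0.6 nM upwards against 0.2 nM enzyme in pH 5.9 citric acid/KH2PO4, taurocholate, tween-20; blue fluorogenic substrate 80 uM, 40 min room temperature, stopped and read Ex 365/Em 440 for AC50.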

[2] = NFAT Signaling Pathway (AID 444; active = well fitted curve in either direction with a large enough effect, not every such curve was filed as active;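 also: carbachol stimulus at about its EC50 of 1 µM final; % is scaled to controls: 0 for no effect and ±100 for the full control effect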); conditions: Jurkat NFAT-bla M1, carbachol, beta-lactamase ratio, 5 h; at 7.69 µM (top of the series) unless noted
In short: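 Read-out: CCF4 FRET ratio (460 nm/530 nm) after 1 h RT dye loading, used for %activity and AC50 from titration series. Cells: Jurkat NFAT-β-lactamase/M1 line, treated with compound plus 1 uM carbachol for 5 h, 37 °C.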

[3] = Stat Signaling Pathway (AID 446; active = well fitted curve in either direction with a large enough effect, not every such curve was filed as active;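 also: ME-180 cervical cancer cells given 40 pM IL-6 alongside compound; SIE-controlled beta-lactamase reporter measured as 460/530 nm FRET emission ratio; % is scaled to controls: 0 for no effect and ±100 for the full control effect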); conditions: ME-180 SIE beta-lactamase reporter, IL-6 stimulated, 5 h; at 7.69 µM (top of the series) unless noted
In short: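 IL-6/STAT signaling read in ME-180 cells via an SIE beta-lactamase reporter. Stimulus was 40 pM IL-6 (its AC50) for 5 hrs, so both activation and inhibition register.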

[4] = biological target: Glucocorticoid receptor (Homo sapiens) (UniProt P04150); assay: GR-EFC Redistribution (AID 451; calls by dose curve; also: potency is read from the fitted curve at half-maximal effect); conditions: CHO-K1 GR-EFC translocation, beta-gal luminescence, 2 h
In short: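 Translocation of GR-ED fusion to nuclear EA restores b-gal, read by luminescence after 1 h room-temperature detection. Engineered CHO-K1 biosensor cells, 1,000/well, exposed 2 h at 37 C to titrations up to 46 uM final.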

[5] = biological target: Mitogen-activated protein kinase 10 (Mus musculus) (UniProt Q61831); assay: JNK3 AlphaScreen Assay (AID 530; active = well fitted curve in either direction with a large enough effect, not every such curve was filed as active;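 also: kinase came from lysate of stimulated human HepG2 cells; signal reports phosphorylation of biotinylated GST-cJun 1-79 at Ser73 with 10 µM ATP; % is scaled to controls: 0 for no effect and ±100 for the full control effect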); conditions: JNK3 lysate, c-Jun phosphorylation; series mostly up to 57.1 µM
In short: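 Room-temperature AlphaScreen kinase assay; pre-activated HepG2 lysate as JNK3 source, biotin-GST-cJun(1-79) substrate, 10 uM ATP, compound 15 min preincubation.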

[6] = biological target: 3',5'-cyclic-AMP phosphodiesterase 4B (Homo sapiens) (UniProt Q07343); assay: qHTS Assay for Inhibitors of PDE-IV (AID 607; active = well fitted activation curve with a large enough effect in the main read-out, with a control signal flat, not every such curve was filed as active; also: % of control where 0% means no effect); conditions: HEK293 ACTOne CNG channel cells, membrane potential fluorescence; series mostly up to 22.9 µM
In short: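 Live HEK293 cells with a modified cyclic nucleotide-gated (CNG) channel report intracellular cAMP via membrane-potential dye fluorescence (ex 535/em 590 nm). Endogenous PDE-IV was targeted. Compounds were tested at up to 22.9 uM final; RO 20-1724 100 uM served as control.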

[7] = biological target: Cytochrome P450 3A4 (Homo sapiens) (UniProt P08684); assay: qHTS Assay for Activators of Cytochrome P450 3A4 (AID 885); conditions: recombinant CYP3A4, Luciferin-PPXE luminescence, 60 min; series mostly up to 57.1 µM; also: nearly all actives have a fitted effect of over 65% in size; also: potency is read from the fitted curve at half-maximal effect
In short: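 Quantitative HTS format: compounds preincubated with 20nM human CYP3A4 and Luciferin-PPXE substrate at KM, reaction started by NADPH regeneration, stopped after 60 min, luciferase luminescence read 20 min later.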

[8] = qHTS Assay for Lipid Storage Modulators (AID 1519; calls by dose curve); conditions: Drosophila S3 cells, BODIPY lipid droplet/cell ratio, laser cytometry, cells loaded with oleic acid; for activity change, negative = inhibition: at 57.5 µM (top of the series)
In short: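 Cells seeded at 5,000 per well were treated with compounds over a concentration series and loaded with oleic acid (400 uM, as added). Lipid droplet fluorescence (488 nm excitation, 500-530 nm channel) was read by laser-scanning cytometry and normalized to 20 uM Triacsin C.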

[9] = Primary qHTS for small molecule stabilizers of the endoplasmic reticulum resident proteome: Secreted ER Calcium Modulated Protein (SERCaMP) assay (AID 1508630); conditions: SH-SY5Y GLuc-SERCaMP (Gaussia luciferase released on ER calcium loss) secretion, thapsigargin, luminescence; series mostly up to 38.4 µM; also: % is scaled to controls: 0 for no effect and ±100 for the full control effect
In short: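 GLuc-SERCaMP-expressing SH-SY5Y cells, pretreated 16 h with compound, are challenged with thapsigargin to empty ER calcium stores; after 4 h, coelenterazine is added directly to the medium and luminescence is imaged.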

[10] = biological target: Cytochrome P450 1A2 (Homo sapiens) (UniProt P05177); assay: p450-cyp1a2 (AID 410; calls by dose curve; also: potency is read from the fitted curve at half-maximal effect;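 as to activity change, negative = inhibition: -100% = full effect of reference inhibitor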); conditions: recombinant CYP1A2, luciferin-ME demethylation, luminescence; series mostly up to 57 µM
In short: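 Human CYP1A2 (20nM) demethylated Luciferin-ME at its Km (100uM) in 100mM KPO4. After 10 min compound preincubation, NADPH regeneration ran the reaction 60 min at room temperature. Luciferin was read by luminescence, normalized to 57 uM furafylline.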

[11] = biological target: Glucocorticoid receptor (Homo sapiens) (UniProt P04150); assay: GR-GFP Redistribution (AID 450;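 active = compounds whose dose series gives a full or clear partial fitted curve of increased nuclear translocation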; also: potency is read from the fitted curve at half-maximal effect); conditions: U2OS GR-GFP nuclear translocation, laser cytometry, 2 h
[12] = biological target: Cytochrome P450 3A4 (Homo sapiens) (UniProt P08684); assay: qHTS Assay for Inhibitors and Substrates of Cytochrome P450 3A4 (AID 884); conditions: recombinant CYP3A4, Luciferin-PPXE luminescence; series mostly up to 57.1 µM; also: nearly all actives have a fitted effect of over 50% in size; also: potency is read from the fitted curve at half-maximal effect
In short: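 20 nM human CYP3A4 with 25 uM Luciferin-PPXE (at KM) in 200 mM KPO4, preincubated 10 min with compound; NADPH regeneration started a 60 min RT reaction. Luciferin detected by luminescence, normalized to 57 uM ketoconazole as full inhibition.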

[13] = Confirmation and Secondary Assay for Modulators of Hemoglobin Beta Chain Splicing at IVS2 654 locus (AID 910); conditions: HeLa EGFP-654 splicing reporter, GFP fluorescence, 48 h; series mostly up to 38.3 µM;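 also: HeLa cells stably carrying EGFP split by mutant beta-globin IVS2-654 intron; per-well total GFP intensity by laser scanning cytometry after 2-day treatment; % of control where 0% means no effect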
In short: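 Readout: per-well total peak green fluorescence (488 nm ex, 500–520 nm em) from objects 5–250 µm, reflecting correct splicing of an EGFP-654 reporter. Compounds were applied for 2 days at 37 °C to overnight-plated HeLa EGFP-654 cells; controls were DMSO and 500 nM IVS2-654 PNA.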

[14] = Confirmation and Secondary Assay for Modulators of Hemoglobin Beta Chain Splicing at IVS2 705 locus (AID 930); conditions: HeLa EGFP-705 splicing reporter, GFP fluorescence, 48 h; series mostly up to 38.3 µM;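 also: HeLa cells stably expressing the EGFP-705 splicing reporter; GFP fluorescence per well restored by corrected splicing of the IVS2-705 intron in EGFP; % of control where 0% means no effect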
In short: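 HeLa EGFP-705 reporter; 500 cells/well, o/n 37C 5% CO2; cpd 2 d; 488 ex/500-520 em laser scan; total peak GFP intensity/well. Ref: 500 nM […] antisense PNA.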

[15] = biological target: Cytochrome P450 2C19 (Homo sapiens) (UniProt P33261); assay: qHTS Assay for Inhibitors and Substrates of Cytochrome P450 2C19 (AID 899); conditions: recombinant CYP2C19, luciferin-H EGE luminescence; series mostly up to 57.1 µM; also: potency is read from the fitted curve at half-maximal effect; nearly all actives have a fitted effect of over 60% in size
In short: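 Reactions contain 5nM enzyme, 10uM Luciferin-H EGE (KM) and 50mM KPO4; compound preincubates 10 min at 37C, NADPH regeneration starts turnover for 60 min. Luminescence after detection reagent gives activity.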

[16] = qHTS Assay for Identification of Small Molecule Agonists for Hypoxia Response Element Signaling Pathway (AID 914; active = well fitted activation curve with a large enough effect in the signal ratio, with a control signal flat, not every such curve was filed as active; the % refers to the signal ratio; also: potency is read from the fitted curve at half-maximal effect); conditions: ME-180 (cervical carcinoma) HRE-bla reporter, beta-lactamase ratio, CoCl2, 17 h; activation: stronger effect = higher value
In short: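 Read-out: CCF4 FRET ratio of 460nm to 530nm emission (excitation 405nm) after 2.5 hours at room temperature, taken from HRE-bla ME-180 cells that had been exposed to compound and EC50 CoCl2 for 17 hours.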

[17] = biological target: Ubiquitin carboxyl-terminal hydrolase 1 (Homo sapiens) (UniProt O94782); assay: Inhibitors of USP1/UAF1: Pilot qHTS (AID 504865); conditions: purified USP1/UAF1, Ub-rhodamine cleavage fluorescence; series mostly up to 54.9 µM;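 also: rhodamine fluorescence freed from ubiquitin-rhodamine substrate followed over time; top concentration of the series differs between compounds; % is scaled to controls: 0 for no effect and ±100 for the full control effect; nearly all actives have a fitted effect of over 35% in size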
In short: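 In 50mM HEPES pH 7.8 containing 0.5mM EDTA, 1mM TCEP, 0.1 mg/ml BSA and 0.01% Tween-20, 1nM USP1/UAF1 is exposed to compound for 15 min, then Ub-Rho (150nM final) is added and fluorescence is read over time.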

[18] = measured here: cell count channel max response
[19] = measured here: lipid channel max response

Sequence of Cytochrome P450 1A2 (Homo sapiens) (P05177 whole entry, looked up): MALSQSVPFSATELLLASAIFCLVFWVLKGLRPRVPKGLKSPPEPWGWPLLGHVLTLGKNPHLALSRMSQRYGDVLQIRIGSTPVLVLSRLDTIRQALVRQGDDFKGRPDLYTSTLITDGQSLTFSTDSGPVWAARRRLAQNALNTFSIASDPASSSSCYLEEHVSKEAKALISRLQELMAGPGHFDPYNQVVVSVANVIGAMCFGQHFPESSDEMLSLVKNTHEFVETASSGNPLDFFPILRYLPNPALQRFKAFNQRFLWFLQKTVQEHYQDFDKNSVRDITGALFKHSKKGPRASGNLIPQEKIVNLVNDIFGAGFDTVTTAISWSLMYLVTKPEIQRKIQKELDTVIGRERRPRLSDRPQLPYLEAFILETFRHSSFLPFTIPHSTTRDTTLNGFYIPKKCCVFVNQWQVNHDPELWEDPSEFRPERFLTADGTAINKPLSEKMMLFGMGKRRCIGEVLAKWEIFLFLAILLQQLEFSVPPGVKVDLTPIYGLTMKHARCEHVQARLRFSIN
Sequence of Cytochrome P450 3A4 (Homo sapiens) (P08684 whole entry, looked up): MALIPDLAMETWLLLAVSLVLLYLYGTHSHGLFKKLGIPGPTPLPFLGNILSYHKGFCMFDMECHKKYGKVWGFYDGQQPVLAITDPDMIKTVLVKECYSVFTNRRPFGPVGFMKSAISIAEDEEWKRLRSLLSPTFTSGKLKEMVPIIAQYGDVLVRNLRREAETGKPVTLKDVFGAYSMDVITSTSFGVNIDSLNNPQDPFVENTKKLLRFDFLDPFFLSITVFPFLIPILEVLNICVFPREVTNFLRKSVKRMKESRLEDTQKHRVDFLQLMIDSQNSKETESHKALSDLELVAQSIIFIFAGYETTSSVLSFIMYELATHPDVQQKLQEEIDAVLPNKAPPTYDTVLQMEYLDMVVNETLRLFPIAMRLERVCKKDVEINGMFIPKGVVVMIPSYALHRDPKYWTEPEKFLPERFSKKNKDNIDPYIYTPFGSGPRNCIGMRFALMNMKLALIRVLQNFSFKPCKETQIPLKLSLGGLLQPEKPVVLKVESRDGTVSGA
Sequence of Lysosomal acid glucosylceramidase (Homo sapiens) (P04062 whole entry, looked up): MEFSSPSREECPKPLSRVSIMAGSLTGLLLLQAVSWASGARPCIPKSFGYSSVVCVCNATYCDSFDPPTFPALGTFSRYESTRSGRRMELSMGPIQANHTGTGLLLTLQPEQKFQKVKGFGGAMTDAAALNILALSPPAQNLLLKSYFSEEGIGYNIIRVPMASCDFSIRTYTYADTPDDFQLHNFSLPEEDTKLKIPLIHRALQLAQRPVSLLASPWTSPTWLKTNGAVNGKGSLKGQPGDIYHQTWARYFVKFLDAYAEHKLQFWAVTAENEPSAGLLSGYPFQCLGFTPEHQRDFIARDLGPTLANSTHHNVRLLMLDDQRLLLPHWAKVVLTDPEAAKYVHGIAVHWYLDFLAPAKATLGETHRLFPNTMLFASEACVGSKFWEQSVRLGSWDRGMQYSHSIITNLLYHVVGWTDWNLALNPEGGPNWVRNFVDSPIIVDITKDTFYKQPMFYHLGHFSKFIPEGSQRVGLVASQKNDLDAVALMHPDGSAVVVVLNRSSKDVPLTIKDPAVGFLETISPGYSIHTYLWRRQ
Sequence of Glucocorticoid receptor (Homo sapiens) (P04150 whole entry, looked up, the tested form may be a part): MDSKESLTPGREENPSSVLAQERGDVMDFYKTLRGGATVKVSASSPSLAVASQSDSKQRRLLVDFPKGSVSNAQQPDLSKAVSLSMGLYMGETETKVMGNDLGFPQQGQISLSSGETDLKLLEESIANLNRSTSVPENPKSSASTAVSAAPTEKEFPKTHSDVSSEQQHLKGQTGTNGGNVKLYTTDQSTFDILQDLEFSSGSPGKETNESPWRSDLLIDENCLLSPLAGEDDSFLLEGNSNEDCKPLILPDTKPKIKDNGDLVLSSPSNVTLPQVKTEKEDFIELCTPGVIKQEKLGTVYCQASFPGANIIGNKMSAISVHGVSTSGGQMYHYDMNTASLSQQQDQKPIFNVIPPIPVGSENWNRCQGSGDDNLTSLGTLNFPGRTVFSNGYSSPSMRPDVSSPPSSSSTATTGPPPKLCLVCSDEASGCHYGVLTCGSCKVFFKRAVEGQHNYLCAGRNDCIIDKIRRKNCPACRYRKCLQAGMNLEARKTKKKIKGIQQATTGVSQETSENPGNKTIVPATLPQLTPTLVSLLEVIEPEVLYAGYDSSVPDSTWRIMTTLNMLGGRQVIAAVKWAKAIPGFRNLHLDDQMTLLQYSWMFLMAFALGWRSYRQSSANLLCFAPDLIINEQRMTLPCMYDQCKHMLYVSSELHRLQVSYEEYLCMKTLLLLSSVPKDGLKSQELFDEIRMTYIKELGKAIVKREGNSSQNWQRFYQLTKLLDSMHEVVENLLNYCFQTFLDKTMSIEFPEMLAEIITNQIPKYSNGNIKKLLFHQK
Sequence of 3',5'-cyclic-AMP phosphodiesterase 4B (Homo sapiens) (Q07343 whole entry, looked up): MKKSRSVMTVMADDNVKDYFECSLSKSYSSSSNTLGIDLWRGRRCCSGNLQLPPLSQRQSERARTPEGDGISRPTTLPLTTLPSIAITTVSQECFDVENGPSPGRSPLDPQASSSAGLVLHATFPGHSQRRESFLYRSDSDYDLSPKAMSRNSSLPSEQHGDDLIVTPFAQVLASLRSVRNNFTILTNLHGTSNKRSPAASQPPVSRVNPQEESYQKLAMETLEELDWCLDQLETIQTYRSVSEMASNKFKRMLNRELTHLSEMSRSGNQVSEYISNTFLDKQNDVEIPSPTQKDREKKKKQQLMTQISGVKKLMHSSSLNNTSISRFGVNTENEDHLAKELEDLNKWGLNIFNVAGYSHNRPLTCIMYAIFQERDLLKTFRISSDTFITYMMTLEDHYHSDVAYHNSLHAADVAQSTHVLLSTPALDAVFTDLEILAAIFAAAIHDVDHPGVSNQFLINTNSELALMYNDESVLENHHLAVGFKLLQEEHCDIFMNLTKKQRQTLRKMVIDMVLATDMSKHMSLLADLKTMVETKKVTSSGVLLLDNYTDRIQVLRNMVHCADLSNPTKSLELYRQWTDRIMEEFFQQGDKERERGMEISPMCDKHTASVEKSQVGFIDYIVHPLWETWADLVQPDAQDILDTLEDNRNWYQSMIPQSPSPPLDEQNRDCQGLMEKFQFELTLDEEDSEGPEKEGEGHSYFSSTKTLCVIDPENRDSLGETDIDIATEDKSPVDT
Sequence of Cytochrome P450 2C19 (Homo sapiens) (P33261 whole entry, looked up): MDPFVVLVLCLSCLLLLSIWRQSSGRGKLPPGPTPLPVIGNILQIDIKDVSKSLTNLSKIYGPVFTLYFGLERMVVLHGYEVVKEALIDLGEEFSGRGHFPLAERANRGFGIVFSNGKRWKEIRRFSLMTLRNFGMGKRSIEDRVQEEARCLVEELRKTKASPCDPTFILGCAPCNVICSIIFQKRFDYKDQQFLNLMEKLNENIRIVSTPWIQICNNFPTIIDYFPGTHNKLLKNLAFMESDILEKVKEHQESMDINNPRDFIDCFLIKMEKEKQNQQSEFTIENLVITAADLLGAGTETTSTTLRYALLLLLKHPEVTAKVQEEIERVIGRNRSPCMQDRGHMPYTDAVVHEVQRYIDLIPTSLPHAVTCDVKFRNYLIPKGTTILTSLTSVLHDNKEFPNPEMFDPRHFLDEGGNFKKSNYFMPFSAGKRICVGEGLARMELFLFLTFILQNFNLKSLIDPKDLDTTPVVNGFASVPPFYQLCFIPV
Sequence of Ubiquitin carboxyl-terminal hydrolase 1 (Homo sapiens) (O94782 whole entry, looked up): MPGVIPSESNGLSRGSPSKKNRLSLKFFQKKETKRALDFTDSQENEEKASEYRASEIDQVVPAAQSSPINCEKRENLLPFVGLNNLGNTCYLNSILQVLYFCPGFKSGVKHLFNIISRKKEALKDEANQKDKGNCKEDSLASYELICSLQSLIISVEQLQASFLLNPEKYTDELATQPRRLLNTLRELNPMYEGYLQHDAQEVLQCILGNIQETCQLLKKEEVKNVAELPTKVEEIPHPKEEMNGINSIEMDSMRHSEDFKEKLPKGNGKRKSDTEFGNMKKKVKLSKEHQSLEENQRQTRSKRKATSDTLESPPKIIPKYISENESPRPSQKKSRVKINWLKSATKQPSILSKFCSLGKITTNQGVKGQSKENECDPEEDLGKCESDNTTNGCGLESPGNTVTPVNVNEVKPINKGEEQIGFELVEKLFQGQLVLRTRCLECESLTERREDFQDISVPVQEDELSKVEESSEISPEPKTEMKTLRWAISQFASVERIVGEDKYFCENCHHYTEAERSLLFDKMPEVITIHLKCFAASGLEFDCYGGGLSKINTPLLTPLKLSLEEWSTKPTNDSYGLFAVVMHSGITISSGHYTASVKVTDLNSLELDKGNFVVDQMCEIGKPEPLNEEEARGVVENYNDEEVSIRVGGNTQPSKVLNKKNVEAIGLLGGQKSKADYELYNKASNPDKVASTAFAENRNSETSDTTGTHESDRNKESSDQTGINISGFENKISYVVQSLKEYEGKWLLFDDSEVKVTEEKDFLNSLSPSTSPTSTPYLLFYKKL

SMILES | Potency [1] | activity change, negative = inhibition [2] | activity, negative = inhibition [3] | Potency [4] | Potency [5] | Potency [6] | Potency [7] | activity change, negative = inhibition [8] | max response [8, 18] [%] | max response [8, 19] [%] | outcome [9] | Potency [10] | Potency [11] | Potency [12] | Potency [13] | outcome [14] | Potency [15] | Potency [16] | Potency [17]
CC(C)CN1CC[C@@]2(CCCN(C(=O)c3ccco3)C2)C1 | > 11.4 µM (inactive) | 7.22% (inactive) | -2.85% (inactive) | > 46 µM (inactive) | inactive | inactive | inactive | 3.8% (inactive) | 3.5 | 8.53 | inactive | – | – | – | – | – | – | – | –
c1ccc(Nc2ncnc3ccc(-c4cccnc4)cc23)cc1 | > 11.4 µM (inactive) | – | 19.3% (inactive) | > 46 µM (inactive) | inactive | inactive | inactive | 7.8% (inactive) | -20.7 | -13.8 | inactive | 0.0794 µM (active) | > 46 µM (inactive) | 2.51 µM (active) | inactive | inactive | – | – | –
COc1ccc(C(=O)N2CCC3(CCN(Cc4ccc(C#N)cc4)CC3)CC2)cc1 | > 11.4 µM (inactive) | – | 0.785% (inactive) | > 46 µM (inactive) | inactive | inactive | – | 1.02% (inactive) | 16.6 | 21 | inactive | 12.6 µM (active) | – | – | – | – | – | – | –
CS(=O)(=O)N1CCC2(CC1)CN(C(c1ccccc1)c1ccccc1)C2 | > 11.4 µM (inactive) | -0.932% (inactive) | -5.62% (inactive) | > 46 µM (inactive) | inactive | inactive | 15.8 µM (active) | -2.92% (inactive) | -5.26 | -3.93 | inactive | inactive | – | inactive | – | – | – | – | –
COc1ccc(C(=O)N2CCC3(CCCN(Cc4ccccc4)C3)CC2)cc1 | > 11.4 µM (inactive) | – | – | > 46 µM (inactive) | inactive | inactive | inactive | 4.53% (inactive) | 1.31 | 6.86 | inactive | inactive | – | – | – | – | – | – | –
Cc1noc(C)c1-c1ccc2ncnc(N(C)Cc3ccco3)c2c1 | > 11.4 µM (inactive) | – | – | > 46 µM (inactive) | inactive | – | inactive | 2.4% (inactive) | 23.8 | 25.4 | inactive | 2.51 µM (active) | > 46 µM (inactive) | – | inactive | inactive | 5.01 µM (active) | 1.58 µM (active) | inactive
COc1ccc(-c2nc3cnc(N4CCNCC4)nc3n(CCC#N)c2=O)cc1 | > 11.4 µM (inactive) | – | – | > 46 µM (inactive) | inactive | inactive | inactive | 4.58% (inactive) | 17 | 25 | inactive | 15.8 µM (active) | > 9.22 µM (inactive) | – | – | – | – | 3.16 µM (active) | –
